{"source": "the supplement of paper PMC10338343", "note": "± gives the standard deviation.", "data": [{"system": "MILI (PIWIL2) piRISC loaded with L1MC piRNA (26 nt)", "test": "pre-steady-state target cleavage rate (min^-1); guide: L1MC piRNA 5'p-UAACUAAAUACUAUGCAAGCUGUAGG; higher = faster piRNA-guided slicing of the target", "conditions": "auxiliary factor: 500 nM mouse GTSF1", "outline": "(§1)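 The pre-steady-state cleavage rate was obtained by Cleave-'n-Seq with a burst-and-steady-state fit. A transcribed, DNA-blocked target RNA library (0.1 nM) was mixed with 1 nM active affinity-purified piRISC carrying one synthetic guide, with or without 500 nM GTSF1 partner protein, in HEPES–potassium acetate buffer at 33 °C for 0–8 or 0–960 min. Uncleaved targets were sequenced and normalised to depth and to weakly complementary targets, with three trials pooled and k3 capped at 0.0001 min^-1.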", "values": [{"sequence": "UCCUGGUAGAGCUUCCAUAGUAUUUAGUUA", "pre-steady-state target cleavage rate": "0.0967 ± 0.033"}, {"sequence": "UCCUGGAUCAGCUUGCUUAGUAUUUUCAAA", "pre-steady-state target cleavage rate": "0.0126 ± 0.0057"}, {"sequence": "UCCUGGAUGUCGUUGCCAUAGUAUUUAGUUA", "pre-steady-state target cleavage rate": "0.00586 ± 0.0034"}, {"sequence": "UCCUGCUACAGCUUGCAAUCUAUUUUCAAA", "pre-steady-state target cleavage rate": "0.00419 ± 0.0036"}, {"sequence": "UCCUGGUACACGUUGCAUAGUAUUUUCAAA", "pre-steady-state target cleavage rate": "0.02 ± 0.011"}, {"sequence": "UCCUGGUUGUGCUUGCAUAGUAUUUACAAA", "pre-steady-state target cleavage rate": "0.00786 ± 0.0048"}, {"sequence": "UCCUGGAUGUCGAUGCAUAGUUUUAAGUUA", "pre-steady-state target cleavage rate": "0.00654 ± 0.0039"}, {"sequence": "UCCUGGAUCAGCUUGGAUAGUAUUUAGAUA", "pre-steady-state target cleavage rate": "0.0949 ± 0.016"}, {"sequence": "UCCUGGAUGUCCUUGCAUACUAUUUAGUAA", "pre-steady-state target cleavage rate": "0.0148 ± 0.0062"}, {"sequence": "UCCUGGAUGUCCUUGCAUAGUAAAAAGUAA", "pre-steady-state target cleavage rate": "0.00651 ± 0.0043"}, {"sequence": "UCCUGGAUGUCGUACCAUAGUAUUUAGUUA", "pre-steady-state target cleavage rate": "0.0168 ± 0.0047"}, {"sequence": "UCCUGGAUGUCCAUGCAUAGUAAUUAGUUA", "pre-steady-state target cleavage rate": "0.0249 ± 0.0072"}, {"sequence": "UCCUGGAACAGCUUGCAUAGUAUUUAGUCUA", "pre-steady-state target cleavage rate": "0.055 ± 0.015"}, {"sequence": "UCCUGGAUCAGCUUGCAUAGUAUAUAGAAA", "pre-steady-state target cleavage rate": "0.115 ± 0.03"}, {"sequence": "UCCUGGUACAGCUUGGUAAGUAUUUAGAAA", "pre-steady-state target cleavage rate": "0.0185 ± 0.0092"}, {"sequence": "UCCUGGAUGAGCUUGCAUAGUAAAUAGUUA", "pre-steady-state target cleavage rate": "0.114 ± 0.015"}, {"sequence": "UCCUGGUACAGCUUGCAUAGUAAUUACUUA", "pre-steady-state target cleavage rate": "0.00729 ± 0.0052"}, {"sequence": "UCCUGGAUGAGCUACCAUAGUAUUUAGUAA", "pre-steady-state target cleavage rate": "0.1 ± 0.018"}, {"sequence": "UCCUGGAUGUCGAAGCAUAGUAUGUAGUUA", "pre-steady-state target cleavage rate": "0.0113 ± 0.0045"}, {"sequence": "UCCUGGUACAGCUUGCUUAGUAUUUACAAA", "pre-steady-state target cleavage rate": "0.0242 ± 0.009"}, {"sequence": "UCCUGGAUGUCCUUGCAUAAUAUUUAGUUA", "pre-steady-state target cleavage rate": "0.0892 ± 0.015"}, {"sequence": "UCCUGGAACAGCUUGCAUAGUAUUAUCUUA", "pre-steady-state target cleavage rate": "0.0578 ± 0.015"}, {"sequence": "UCCUGGAUGAGCAUGCAUAGUAUUUACAAA", "pre-steady-state target cleavage rate": "0.0679 ± 0.018"}, {"sequence": "UCCUGGAUCAGCUUGCAAAGUAUUUAGAAA", "pre-steady-state target cleavage rate": "0.0827 ± 0.015"}, {"sequence": "UCCUGGAUCAGCAUGCAUAGAAUUUAGUUA", "pre-steady-state target cleavage rate": "0.0386 ± 0.0077"}, {"sequence": "UCCUGGAUGAGCUUGCAUAGUAAUUACUUA", "pre-steady-state target cleavage rate": "0.00616 ± 0.004"}, {"sequence": "UCCUGCUACAGCUUGCAAUGUAUUUUCAAA", "pre-steady-state target cleavage rate": "0.00975 ± 0.0041"}, {"sequence": "UCCUGCUACAGCUUCGAUAGUAUUUAGAAA", "pre-steady-state target cleavage rate": "0.0541 ± 0.017"}, {"sequence": "UCCUGGAUGUCCUUGCAUUGUAUUUUGUUA", "pre-steady-state target cleavage rate": "0.0388 ± 0.013"}, {"sequence": "UCCUGGUACACCUUGCAUAGUAUAUAGUUA", "pre-steady-state target cleavage rate": "0.311 ± 0.059"}, {"sequence": "UCCUGGAUGUGCUUCGAUAGUAUUUAGUAA", "pre-steady-state target cleavage rate": "0.0404 ± 0.011"}, {"sequence": "UCCUGGAUGUCCUUGCAUAGUAUAUAGUAA", "pre-steady-state target cleavage rate": "0.0276 ± 0.01"}]}, {"system": "MILI (PIWIL2) piRISC loaded with L1MC piRNA (26 nt)", "test": "pre-steady-state target cleavage rate (min^-1); guide: L1MC piRNA 5'p-UAACUAAAUACUAUGCAAGCUGUAGG; MIWI and MILI are mouse PIWI proteins and EfPiwi is from a freshwater sponge; tags in brackets are library labels; higher = faster piRNA-guided slicing of the target", "conditions": "auxiliary factor: none (no GTSF1)", "outline": "as §1", "values": [{"sequence": "UCCUGGAUGUCGAUGCAUACUAUUUAGUAA", "pre-steady-state target cleavage rate": "< 0.0001"}, {"sequence": "UCCUGGAUGUCGAACGUUAGUAUAUAGUUA", "pre-steady-state target cleavage rate": "< 0.0001"}, {"sequence": "UCCUGGAUGUCGAACGAUAGUUAAUAGUUA", "pre-steady-state target cleavage rate": "< 0.0001"}, {"sequence": "UCCUGGAUGUCGUACGAUAGUAUUUAGUUA", "pre-steady-state target cleavage rate": "< 0.0001"}, {"sequence": "UCCUGGAUGUCGAACGUAUGAUAUUAGUUA", "pre-steady-state target cleavage rate": "< 0.0001"}, {"sequence": "UCCUGGAUGUCGAACCAUAGUAAAAAGUUA", "pre-steady-state target cleavage rate": "< 0.0001"}, {"sequence": "UCCUGGAUGUCGAACGUAAGUAUUUUGUUA", "pre-steady-state target cleavage rate": "< 0.0001"}, {"sequence": "UCCUGGAUGUCGAACGAUGAGUAUUUAGUUA", "pre-steady-state target cleavage rate": "< 0.0001"}]}]}
